Screens deposited in PubChem BioAssay by National Center for Advancing Translational Sciences (NCATS).
Compounds with a hit are over-represented: about 7.5% of the library has one in this group of screens.
KinaseGlo FLuc: Counterscreen for Luciferase (Kinase-Glo TM) Inhibition; Potency, µM (highest dose often 38.3 µM), inactives show top-dose activity change, negative = inhibition, most hits filed as inhibitors; actives 0.28% (n = 200,000); Luciferin 4-monooxygenase (Photuris pensylvanica), Q27757; Kinase-Glo luciferase, ATP luminescence, 8 min; further: on the % scale 0 is the no-effect control and ±100 the full control effect; nearly all actives have a fitted effect of over 60% in size
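Light output from Kinase-Glo luciferase with luciferin and 10 uM ATP in 50 mM imidazole pH 7.2, KCl, MgCl2, Tween 20, BSA; compound pin-delivered, 8-min ambient incubation, then luminescence read.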
Rab9 promoter act: qHTS Assay for Rab9 Promoter Activators; AID 485297, 2010; Potency, µM (doses to about 9.22 µM), inactives show at the highest dose activation, negative = inhibition, hits mostly activators; Huh7 Rab9 promoter-luciferase reporter, luminescence, 24 h; actives 2.8% (n = 320,000); further: % of control where 0% means no effect; nearly all actives have a fitted effect of over 60% in size
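Promoter activation is measured as luciferase luminescence in Huh7 cells stably transfected with a Rab9 promoter–luciferase construct, following 24 h compound exposure at 37 °C and 10 min reagent incubation at ambient temperature.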
NPC1 prom act: qHTS Assay for NPC1 Promoter Activators; actives 2.4% (n = 320,000); Potency, µM (doses to about 9.22 µM), inactives show top-dose activation, most hits filed as activators; AID 485313, 2010; Huh7 NPC1 promoter luciferase reporter, 24 h; further: % of control where 0% means no effect; nearly all actives have a fitted effect of over 60% in size
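Quantitative HTS used a cell-based reporter: Huh7 cells stably bearing the NPC1 promoter upstream of luciferase were treated with compounds for 24 h, and promoter activation was read as luminescence.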
FLuc counter: qHTS profiling assay for firefly luciferase inhibitor/activator using purifed enzyme and Km concentrations of substrates (counterscreen for miR-21 project); purified FLuc, Km substrates, luminescence inhibition; actives 6.9% (n = 360,000); Potency, µM (doses to about 57.5 µM), inactives show at the highest dose activity change, negative = inhibition, actives largely listed as inhibitors; AID 588342, 2011; Luciferin 4-monooxygenase (Photinus pyralis), P08659;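 further: plate controls were vehicle for no effect and reference inhibitor for full effect; nearly all actives have a fitted effect of over 55% in size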
Target sequence (P08659 whole entry, looked up): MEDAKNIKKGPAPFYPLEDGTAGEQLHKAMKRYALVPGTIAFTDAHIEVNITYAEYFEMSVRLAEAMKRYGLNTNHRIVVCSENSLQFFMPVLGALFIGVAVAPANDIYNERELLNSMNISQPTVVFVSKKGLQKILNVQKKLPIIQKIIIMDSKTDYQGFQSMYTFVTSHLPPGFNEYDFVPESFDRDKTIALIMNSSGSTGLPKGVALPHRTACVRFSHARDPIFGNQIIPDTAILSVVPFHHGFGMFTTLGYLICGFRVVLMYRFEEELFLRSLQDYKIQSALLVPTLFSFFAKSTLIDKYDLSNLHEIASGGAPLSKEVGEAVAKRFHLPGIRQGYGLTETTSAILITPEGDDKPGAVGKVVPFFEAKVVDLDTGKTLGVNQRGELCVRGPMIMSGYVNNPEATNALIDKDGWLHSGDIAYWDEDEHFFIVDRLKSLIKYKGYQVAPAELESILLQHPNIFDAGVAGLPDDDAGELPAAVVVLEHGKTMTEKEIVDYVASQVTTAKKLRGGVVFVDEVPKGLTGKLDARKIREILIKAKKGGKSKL
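Purified P. pyralis luciferase (10nM final) with 10uM D-luciferin and 10uM ATP (Km levels) in 50mM Tris acetate pH 7.5, 10mM Mg acetate, 0.01% Tween-20, 0.05% BSA; qHTS 6-point titration, ~60 µM downward; luminescence read.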
SMN2 splice up: qHTS Assay for Enhancers of SMN2 Splice Variant Expression; Potency, µM (titrated, usually from 46.1 µM), inactives show at the top dose activity change, positive = activation, hits mostly activators; HEK293 SMN2-luciferase splicing reporter, luminescence, 30-36 h; actives 2.8% (n = 210,000); AID 1458, 2008; further: % of control where 0% means no effect; nearly all actives have a fitted effect of over 55% in size
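HEK293 cells carry an SMN2 minigene-luciferase reporter in which exon 7 inclusion puts luciferase in frame. Cells were seeded at 2000 cells/well, attached for 10-12 hours, then exposed to compounds for 30-36 hours at 37C before ONE-Glo luminescence.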
ELG1 genotox: qHTS screen for small molecules that induce genotoxicity in human embryonic kidney (HEK293T) cells expressing luciferase-tagged ELG1. HEK293T ELG1-luciferase reporter, luminescence, 16 h. AID 504466, 2011. Potency, µM (doses to about 46 µM), for the others: at the top dose activity change, positive = activation, actives largely listed as activators. actives 1.3% (n = 330,000); further: % of control where 0% means no effect; nearly all actives have a fitted effect of over 60% in size
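After overnight (16 hr) compound treatment at 37 °C, ELG1-luciferase HEK293T cells were lysed with ONE-Glo; luminescence quantified 30 min later at room temperature.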
Starred values were filed as active, the others as inactive; [ ] = another dose, or the depositor's remark. The call rests on the fitted dose curve; in most records, active means well fitted curve in the direction sought with a large enough effect; inconclusive means small, poorly fitted or top-dose-only effect, or another doubt; inactive means no such curve, though single readings can be large; an effect the other way counts as inactive or inconclusive. Potency means the concentration at half of the fitted maximal effect.

`CCC1CSC(=Nc2ccc(C)cc2)N1C(=O)CN1C(=O)NC2(CCCC2)C1=O` (stereo unspecified) gave Rab9 promoter act 0.79µM*, NPC1 prom act 0.56µM*, FLuc counter 17µM* and ELG1 genotox 2.6µM*.
For COc1ccc(C2Nc3ccccc3-n3c(-c4ccccc4)c4c(=O)n(C)c(=O)n(C)c4c32)cc1 (stereo unspecified) the results were FLuc counter -6%.
`Cc1ccc(O)c(C2=NCCNC(C(F)(F)F)=C2)c1` gave KinaseGlo FLuc -2%, Rab9 promoter act -7%, NPC1 prom act -2%, FLuc counter 5%, SMN2 splice up -8% and ELG1 genotox -3%.
CC(C)OCCCNC(=O)c1cn(C)c2ccc(S(=O)(=O)N3CCCCCC3)cc2c1=O was read as FLuc counter 2% and SMN2 splice up inconclusive.
For Oc1ccc(NCc2ccccc2OCc2ccccc2)cc1 the results were KinaseGlo FLuc 0%, Rab9 promoter act -3%, NPC1 prom act -3%, FLuc counter inconclusive, SMN2 splice up -9% and ELG1 genotox 0%.
Screening COC(=O)CSc1nc2ccc(N)cc2s1 returned KinaseGlo FLuc -3%, Rab9 promoter act -2%, NPC1 prom act 0%, FLuc counter 27µM*, SMN2 splice up 1% and ELG1 genotox -2%.
Screening O=C(CSc1ncn[nH]1)N1CCCCC1 returned Rab9 promoter act -4%, NPC1 prom act -2%, FLuc counter -2% and ELG1 genotox 0%.
`O=C(CSc1ncn(-c2ccccc2)n1)c1cccs1` gave KinaseGlo FLuc -10%, Rab9 promoter act 1.4µM*, NPC1 prom act 2.8µM*, FLuc counter 7.6µM*, SMN2 splice up inconclusive and ELG1 genotox inconclusive.
Screening CN(C)c1ccc(NC(=S)c2ccc3ccccc3n2)cc1 returned Rab9 promoter act 24%, NPC1 prom act inconclusive, FLuc counter 17µM* and ELG1 genotox inconclusive.
O=C(N/N=C/c1ccco1)c1cc(C2CC2)[nH]n1 was read as Rab9 promoter act inconclusive, NPC1 prom act inconclusive, FLuc counter 13µM* and ELG1 genotox inconclusive.
Screening O=C(NCc1ccccc1Cl)NCc1noc2ccccc12 returned FLuc counter -20%.
For CC1CCCC(NC(=O)c2ccc3c(SCC(=O)O)c4c(nc3c2)CCC4)C1C (stereo unspecified) the results were Rab9 promoter act -5%, NPC1 prom act 0%, FLuc counter 17µM* and ELG1 genotox 1%.
COC(=O)c1ccc(NC(=O)c2ccccc2NS(C)(=O)=O)cc1 was read as KinaseGlo FLuc -2%, Rab9 promoter act 1%, NPC1 prom act 0%, FLuc counter 12µM*, SMN2 splice up 6% and ELG1 genotox -4%.
For COc1ccc(CC(=O)NCCc2csc(-c3ccc(Cl)cc3)n2)cc1 the results were FLuc counter -6%.
`CCOC(=O)/C(C#N)=C/c1cc(C)n(-c2ccc(C)cc2)c1C` gave KinaseGlo FLuc 2%, Rab9 promoter act 1µM*, NPC1 prom act 2.8µM*, FLuc counter 2.4µM*, SMN2 splice up -7% and ELG1 genotox 1.8µM*.
For Cc1ccc(-c2cc(C(=O)NN3CCOCC3)c3cc(Br)ccc3n2)o1 the results were KinaseGlo FLuc -2%, Rab9 promoter act -5%, NPC1 prom act -4%, FLuc counter inconclusive, SMN2 splice up 10% and ELG1 genotox -6%.
O=C(CSc1nc2c(c(=O)[nH]1)CCCC2)Nc1ccc(Br)cc1 was read as FLuc counter -1%.
For O=C(CCCN1C(=O)/C(=C\c2ccccc2)SC1=S)Nc1cccc(C(=O)O)c1 the results were Rab9 promoter act 3%, NPC1 prom act 2%, FLuc counter inconclusive and ELG1 genotox 0%.
Cc1ccc2nc(/C(C#N)=C/c3ccc(-c4cccc(Cl)c4)o3)[nH]c2c1 was read as FLuc counter -17% and SMN2 splice up -1%.
CC(=O)NCc1nc2cccnc2n1Cc1ccccc1 was read as FLuc counter 0%.
Screening Cc1noc(C)c1-c1ccc2ncnc(N(C)Cc3ccco3)c2c1 returned KinaseGlo FLuc 1% and SMN2 splice up 3.5µM*.
Oc1oc(-c2cccc3ccccc23)nc1/C=N/c1nccs1 was read as KinaseGlo FLuc 4%, Rab9 promoter act 0%, NPC1 prom act -6%, FLuc counter 3%, SMN2 splice up 3% and ELG1 genotox 4%.
CN(C)C(=O)c1ccc(-c2nc(N(C)C)c3ccccc3n2)cc1 was read as KinaseGlo FLuc 11µM* and SMN2 splice up 25%.
Screening Cc1ccc(NC(=O)Nc2ccc(Cl)c(Cl)c2)nc1 returned Rab9 promoter act 4.5µM*, NPC1 prom act inconclusive, FLuc counter inconclusive and ELG1 genotox inconclusive.
`O=c1c2ccccc2nc(/C=C/c2c[nH]c3ccccc23)n1CCO` gave KinaseGlo FLuc 5%, Rab9 promoter act inconclusive, NPC1 prom act inconclusive, FLuc counter 11µM* and ELG1 genotox 12%.
Screening C(=N\N(c1ccccc1)c1ccccc1)/c1ccc2c(c1)OCO2 returned KinaseGlo FLuc -2%, Rab9 promoter act -7%, NPC1 prom act 0%, FLuc counter -1%, SMN2 splice up -15% and ELG1 genotox -4%.
O=C(N/N=C/c1ccco1)c1ccc(NC(=O)c2ccccc2Cl)cc1 was read as KinaseGlo FLuc 1%, Rab9 promoter act 1%, NPC1 prom act 1%, FLuc counter 5%, SMN2 splice up 2% and ELG1 genotox -1%.
COc1cc(OC)c(N(C)C(=O)c2nn(C)c3c2CSc2ccccc2-3)cc1Cl was read as FLuc counter -1%.
COc1ccccc1C(=O)NCCC(=O)NCC(c1ccco1)N1CCCC1 (stereo unspecified) was read as Rab9 promoter act -2%, NPC1 prom act 1%, FLuc counter 7% and ELG1 genotox -3%.
